Structures are written as SMILES. The campaign covered roughly 39,000 compounds. About 500 (1.3%) were called active. The entries come from a sample that favours actives as a whole.

In the assay the test system is S. aureus RN4220. The assay is described as follows: growth inhibition call (relative growth <= 0.2). The settings on record: 50 µM.
As to `C[C@H](CO)N1C[C@H](C)[C@@H](CN(C)Cc2ccc(Oc3ccccc3)cc2)Oc2ccc(NS(=O)(=O)c3ccc(F)cc3)cc2C1=O`, the growth inhibition call is “inactive”.
For the molecule `O=C(Nc1cc(Cl)cc(Cl)c1O)c1c(O)c(Cl)cc(Cl)c1Cl`, the growth inhibition call was “active”.
Consider `COc1cccc2c1C(=O)c1c(O)c3c(c(O)c1C2=O)CC(O)(C(=O)CO)CC3OC1CC(N)C(O)C(C)O1` (centres undefined) [listing 1 of 2 here], for which the growth inhibition call was “inactive”.
On to `CON=C(C(=O)NC1C(=O)N2C(C(=O)[O-])=C(COC(C)=O)CSC12)c1csc(N)n1.[Na+]` (centres undefined), for which the growth inhibition call was “active”.
In the case of `COc1ccc(/C=C/CN2CCC(C(=O)N[C@@H](c3ccc(-c4ccccc4)cc3)c3cnccn3)CC2)cc1`, the growth inhibition call was “active”.
Take `O=C(/C=C/c1cccc(-c2cn(-c3cccc(C(=O)N4CCC5(CC4)C(=O)NCN5c4ccccc4)c3)nn2)c1)NO`: the growth inhibition call was “inactive”.
As to `C[C@@H]1CN([C@@H](C)CO)C(=O)c2cc(NC(=O)Nc3cccc4ccccc34)ccc2O[C@@H]1CN(C)Cc1ccc(C(F)(F)F)cc1`, the growth inhibition call was “inactive”.
As to `C[C@@H]1CN([C@H](C)CO)C(=O)c2cc(NC(=O)c3ccncc3)ccc2O[C@@H]1CN(C)Cc1ccc(C(=O)O)cc1`, the growth inhibition call was “inactive”.
In the case of `C[C@@H]1CN([C@H](C)CO)C(=O)c2cc(C#Cc3ccccc3F)cnc2O[C@H]1CN(C)C(=O)C1CCOCC1` it was “inactive”.
Regarding `C[C@H](CO)N1C[C@H](C)[C@@H](CN(C)S(C)(=O)=O)Oc2c(NC(=O)Nc3ccc(C(F)(F)F)cc3)cccc2C1=O`, the growth inhibition call was “inactive”.
For `C[C@H]1CCCCO[C@H](CN(C)CC2CC2)[C@@H](C)CN([C@@H](C)CO)C(=O)c2cc(NC(=O)Nc3ccc(C(F)(F)F)cc3)ccc2O1`, the growth inhibition call was “inactive”.
In the case of `C[C@H](CO)N1C[C@H](C)[C@@H](CN(C)Cc2ccc(-c3ccccc3)cc2)Oc2c(NC(=O)Nc3ccc(C(F)(F)F)cc3)cccc2C1=O` it was “inactive”.
In the case of `O=C(N[C@@H](c1ccc(-c2ccccc2)cc1)c1cnccn1)C1CCN(Cc2ccc(Oc3ccccc3)cc2)CC1` it was “inactive”; in that of `COc1ccc(C2=C(N)C(=O)NC2=O)cc1OC`, “inactive”; in that of `CC(C)c1ccc(N2C=Nc3ccc(C(C)C)cc3C2)cc1`, “active”.
Turning to `C[C@H]1CN([C@@H](C)CO)C(=O)Cc2cc(NS(=O)(=O)c3cn(C)cn3)ccc2O[C@@H]1CN(C)Cc1ccncc1`, the growth inhibition call is “inactive”.
The entry for `Cc1noc(C)c1NC(=O)Nc1ccc2c(c1)C(=O)N([C@@H](C)CO)C[C@@H](C)[C@H](CN(C)Cc1ccc(C(F)(F)F)cc1)OCCCC[C@H](C)O2` is “inactive”; for `Cc1ccc(S(=O)(=O)Nc2ccc3c(c2)C(=O)N([C@H](C)CO)C[C@H](C)[C@H](CN(C)S(=O)(=O)c2ccc(F)cc2)OCCCC[C@@H](C)O3)cc1` it is “inactive”; for `C[C@H](O)C#Cc1ccc2c(c1)O[C@H](CN(C)C(=O)c1ccccc1)[C@@H](C)CN([C@H](C)CO)S2(=O)=O` it is “inactive”.
The entry for `Cc1cccc(N2C[C@@H](CN)OC2=O)c1` is “inactive”; for `CO/N=C(\C(=O)N[C@@H]1C(=O)N2C(C(=O)O)=C(CSc3nnnn3C)CS[C@H]12)c1csc(N)n1` it is “inactive”.
With `CC(C)[C@@H](N)c1nc2c([nH]1)CCCC2`, the growth inhibition call is “inactive”.
In the case of `C[C@@H]1CN([C@@H](C)CO)S(=O)(=O)c2ccc(Br)cc2O[C@H]1CN(C)S(=O)(=O)c1ccc(F)cc1` it was “inactive”.
Regarding `C[C@@H]1CCCCO[C@@H](CN(C)S(=O)(=O)c2ccc(F)cc2)[C@H](C)CN([C@@H](C)CO)C(=O)c2cc(NC(=O)CCC(F)(F)F)ccc2O1`, the growth inhibition call was “inactive”.
The entry for `CNC(=O)Cc1ccccc1` is “inactive”; for `O=C(CN1CCOCC1)N[C@H]1CC[C@H](CCNS(=O)(=O)c2ccccc2F)O[C@H]1CO` it is “inactive”; for `C[C@H](CO)N1C[C@H](C)[C@@H](CN(C)Cc2ccc(C(F)(F)F)cc2)Oc2ccc(NS(C)(=O)=O)cc2C1=O` it is “inactive”.
Regarding `C[C@H](CO)N1C[C@H](C)[C@@H](CN(C)Cc2ccncc2)OCCCC[C@H](C)Oc2ccc(NC(=O)Nc3ccc4c(c3)OCO4)cc2C1=O`, the growth inhibition call was “inactive”.
For the molecule `COc1ccc(NC(=O)Nc2ccc3c(c2)C(=O)N([C@H](C)CO)C[C@@H](C)[C@H](CN(C)CC2CC2)OCCCC[C@@H](C)O3)cc1`, the growth inhibition call was “inactive”.
For `C[C@@H]1CCCCO[C@H](CN(C)CC2CC2)[C@H](C)CN([C@H](C)CO)C(=O)c2cc(NC(=O)Nc3ccc(C(F)(F)F)cc3)ccc2O1`, the growth inhibition call is “active”.
For the molecule `C[C@@H]1CN([C@H](C)CO)C(=O)c2cccc(NC(=O)c3cnccn3)c2O[C@@H]1CN(C)S(=O)(=O)c1ccc(F)cc1`, the growth inhibition call was “inactive”.
For the molecule `COc1cccc(CNC(=O)C[C@@H]2C=C[C@@H](NC(=O)C3CCOCC3)[C@H](CO)O2)c1`, the growth inhibition call is “inactive”.
In the case of `COc1ccc2c3c([nH]c2c1)[C@H](CO)N(C[C@]13CCN(CC1)CC1CCCCC1)C(=O)Nc1cccc(c1)F` it was “inactive”; in that of `Cc1cc2nc(C(=O)NC[C@H]3CCCS(=O)(=O)C3)cc(-c3ccccc3Cl)c2c(C)c1-c1ccncc1`, “inactive”; in that of `Cc1ccc(S(=O)(=O)Nc2cccc3c2O[C@H](CN(C)Cc2ccc(C(F)(F)F)cc2)[C@H](C)CN([C@@H](C)CO)C3=O)cc1`, “inactive”.
As to `O=C(Cn1cc(CN2C(=O)COC[C@H]2c2ccccc2)nn1)N1CCC2(CC1)C(=O)NCN2c1ccccc1`, the growth inhibition call was “inactive”.
With `CCCSc1nc(N[C@@H]2C[C@H]2c2ccc(F)c(F)c2)c2nnn([C@@H]3C[C@H](OCCO)[C@@H](O)[C@H]3O)c2n1`, the growth inhibition call is “active”.
Regarding `CC(=O)OCC1=C(C(=O)O)N2C(=O)[C@@H](NC(=O)CSc3ccncc3)[C@H]2SC1`, the growth inhibition call was “active”.
`COc1cccc(NC(=O)C[C@H]2CC[C@@H]3[C@@H](COc4ccc(NC(=O)C5CCOCC5)cc4C(=O)N3C)O2)c1`: the growth inhibition call is “inactive”.
Turning to `CC(=O)OC1(C(C)=O)CCC2C3C=C(C)C4=CC(=O)CCC4(C)C3CCC21C` (centres undefined), the growth inhibition call is “inactive”.
Consider `C[C@H](CO)N1C[C@H](C)[C@H](CN(C)Cc2ccc(Cl)c(Cl)c2)Oc2ccc(NC(=O)Nc3ccccc3)cc2CC1=O`, for which the growth inhibition call was “inactive”.
`CN1C(=O)c2cc(NC(=O)Nc3ccccc3F)ccc2OC[C@H]2O[C@@H](CC(=O)NCc3ccc(-c4ccccc4)cc3)CC[C@H]21`: the growth inhibition call is “inactive”.
For `Cc1ccc(S(=O)(=O)N2CCN(CC(=O)N/N=C/c3ccccn3)CC2)cc1`, the growth inhibition call is “inactive”.
The entry for `O=C(NCc1ccc(Oc2ccccc2)cc1)c1nc(-c2cc(Br)c(O)c(Br)c2)no1` is “active”.
Take `Cc1ccc(S(=O)(=O)N(C)C[C@@H]2Oc3ccc(NC(=O)CCN4CCOCC4)cc3CC(=O)N([C@@H](C)CO)C[C@@H]2C)cc1`: the growth inhibition call was “inactive”.
As to `C[C@H](CO)N1C[C@H](C)[C@H](CN(C)Cc2cccc(F)c2)Oc2cc(C#CC3CC3)ccc2S1(=O)=O`, the growth inhibition call was “inactive”.
Consider `C[C@@H]1CN([C@H](C)CO)C(=O)c2cc(NC(=O)Nc3ccc(F)cc3)ccc2O[C@@H](C)CCCCO[C@H]1CN(C)Cc1ccccc1`, for which the growth inhibition call was “inactive”.
As to `COCCNC(=O)C[C@@H]1CC[C@H]2[C@@H](COC[C@H](O)CN2S(=O)(=O)c2ccccc2C)O1`, the growth inhibition call is “inactive”.
In the case of `COCC#Cc1ccc2c(c1)O[C@H](CN(C)C(=O)c1ccccc1F)[C@@H](C)CN([C@@H](C)CO)S2(=O)=O` it was “inactive”.
In the case of `C[C@H](CO)N1C[C@H](C)[C@H](CN(C)Cc2ccc(C(=O)O)cc2)OCc2ccccc2-c2c(n(C)c3ccccc23)C1=O`, the growth inhibition call was “active”.
In the case of `O=C(CCCCCC(=O)Nc1ccccc1O)N/N=C/C[P+](c1ccccc1)(c1ccccc1)c1ccccc1` it was “inactive”.
In the case of `N[C@H]1CCN(c2nc3c(cc2F)c(=O)c(C(=O)O)cn3-c2ccc(F)cc2F)C1` it was “active”.
As for `CC(C)[C@@H](CS(=O)(=O)C(C)C)N1C(=O)[C@@](C)(CC(=O)O)C[C@H](c2cccc(Cl)c2)[C@H]1c1ccc(Cl)cc1`, the growth inhibition call is “inactive”.
`NCCCC[C@@H](N)C(=O)N[C@@H](Cc1c[nH]c2ccccc12)C(=O)N[C@@H](CCCCN)C(=O)O`: the growth inhibition call is “inactive”.
The entry for `Cc1coc2c1C(=O)C(=O)c1c-2ccc2c1CCCC2(C)C` is “inactive”.
In the case of `COc1ccc(C)cc1S(=O)(=O)NCCO` it was “inactive”; in that of `C[C@H]1CN([C@@H](C)CO)C(=O)c2cc(NC(=O)Nc3ccc(C(F)(F)F)cc3)ccc2O[C@H]1CN(C)Cc1ccc2c(c1)OCO2`, “active”; in that of `CCOC(=O)[C@H]1CN(C(C)(C)C)C(=O)C1=O`, “inactive”.
Consider `CO[C@H]1C[C@H](O[C@H]2[C@H](C)[C@@H](O[C@H]3O[C@H](C)C[C@H](N(C)C)[C@H]3O)[C@@H](C)C[C@]3(CO3)C(=O)[C@H](C)[C@@H](O)[C@@H](C)[C@@H](C)OC(=O)[C@@H]2C)O[C@@H](C)[C@@H]1O`, for which the growth inhibition call is “active”.
For `COc1ccccc1CNC(=O)C[C@@H]1CC[C@@H]2[C@H](COC[C@H](O)CN2C(=O)Nc2ccc(Cl)cc2)O1`, the growth inhibition call was “inactive”.
With `Cc1ccc(C(C)C)cc2c(C)ccc1-2`, the growth inhibition call was “inactive”.
Take `COc1cccc2c1C(=O)c1c(O)c3c(c(O)c1C2=O)CC(O)(C(=O)CO)CC3OC1CC(N)C(O)C(C)O1` (centres undefined) [listing 2 of 2 here]: the growth inhibition call was “inactive”.
With `C[C@@H]1CCCCO[C@@H](CN(C)S(=O)(=O)c2cn(C)cn2)[C@@H](C)CN([C@H](C)CO)C(=O)c2cc(NS(=O)(=O)c3cn(C)cn3)ccc2O1`, the growth inhibition call is “inactive”.
Take `CCc1nc2ccc(C(=O)N3CCN(S(=O)(=O)CC)CC3)cn2c1N(C)Cc1ccc(Cl)cc1`: the growth inhibition call is “inactive”.

For the origin of these results see the antibiotic and cytotoxicity screens of Wong et al. (2023).
